Experimental findings from PubChem BioAssay AID463173 (ICCB-Longwood Screening Facility, Harvard Medical School, 2010) are described below.

The structures appear in SMILES notation. In all, about 52,000 compounds went through this assay and about 1,700 (3.3%) were called active. Only a selection was taken, and actives are over-represented in it overall. A number with no mark means an inactive call. Cut-off read from the data, not from the text of the source: active = survival mostly below about 52% (no sharp cut-off); inactive = mostly above about 56%.

The test relates to Wild type. In words: growth inhibition of S. aureus wild type versus tarO mutant, primary screen, teichoic acid synthesis inhibitors, RN4220, OD600 (AID 463173). As to conditions: S. aureus RN4220 wild type/DeltatarO growth, OD600, 18 h, active compounds read low, screened at 18.75 µg/mL (by protocol).
For the molecule `CCCN(CCC)CCNC(=O)c1cc2c(-c3ccc(Cl)cc3)nn(C)c2s1`, the survival was 81%.
Regarding `COc1ccccc1CNC(=O)Cn1c(=O)nc(-c2ccccc2)c2ccccc21`, the survival was 67%.
For `CC(=O)Nc1c(C)nn(-c2ccccc2)c1N1CCC(C(=O)Nc2cc(F)ccc2F)CC1` the value was 63%.
For `Cc1cccc(N2CCN(C(=O)c3cn(CC(C)C)c(=O)c4c3c3ccccc3n4C)CC2)c1C` the value was 89%; for `Cc1ccc(CNC(=O)C(C(C)C)N2Cc3ccccc3C2=O)cc1` (centres undefined), 80%; for `CCNC(=O)c1c(C)oc2ncn(C)c(=O)c12`, 119%.
For `Cc1ccccc1Cn1c(=O)n(CCc2ccccc2)c(=O)c2ccccc21` the value was 4% (active); for `CCc1ccc(CNC(=O)c2sc3ncccc3c2-n2c(C)ccc2C)cc1`, -3% (active).
With `Oc1ccccc1-c1nnc(SCc2ccccc2)o1`, the survival was 103%.
In the case of `COc1ccc(Cn2c(SCc3ccc(C(=O)NCc4ccccc4F)cc3)nc3cccnc32)cc1`, the survival was 67%.
To `Cn1cc(S(=O)(=O)c2ccccc2)c(=O)c2cc(F)c(N3CCN(c4ccccc4)CC3)cc21` belongs 135%; to `Cc1ccc2cccc(NC(=O)c3cccc4c(Cl)cccc34)c2n1`, 69%; to `CCOc1ccc(CNS(=O)(=O)c2ccc3c(c2)CC(C)N3C(C)=O)cc1OC` (centres undefined), 70%.
To `CCOCCn1ccc2c(OCC(=O)Nc3ccc(C(N)=O)cc3)cccc2c1=O` belongs 32%; to `Cc1cccc(Nc2nc(-c3ccccc3)nc3ccccc23)c1`, -1% (active); to `Oc1ccccc1-c1nc(/C=C/c2ccccc2Cl)nn1-c1ccccc1`, 2% (active).
Regarding `COc1cc(N(C(=O)c2ccco2)C(C(=O)NC2CCCC2)c2ccc(C)cc2)ccc1-n1cnnn1` (centres undefined), the survival is 105%.
For `Cc1cccc(C)c1NC(=O)CN1C(=O)CCSc2ccc(S(=O)(=O)N3CCCC3)cc21` the value was 72%.
For `O=C(CSc1nc2ccsc2c(=O)n1-c1ccc(Br)cc1)NCc1ccc(Cl)cc1`, the survival was 81%.
Consider `CCOC(=O)c1c(Nc2ccc(OCC)cc2)nnc(-c2ccccc2)c1-c1ccccc1`, for which the survival was 2% (active).
In the case of `CCn1cc(C(=O)O)c(=O)c2cc(F)c(N3CCN(C(=O)c4ccccc4F)CC3)cc21`, the survival is 54%.
For the molecule `CCOC(=O)C1CCN(S(=O)(=O)c2cc3c4c(c2)C(C)C(=O)N4CCC3)CC1` (centres undefined), the survival was 88%.
To `CN(C(=O)Cn1cc(S(=O)(=O)Cc2ccccc2Cl)c2ccccc21)c1ccccc1` belongs 146%; to `O=S(=O)(NCC(c1ccco1)S(=O)(=O)c1cccs1)c1ccc(F)c(C(F)(F)F)c1` (centres undefined), 32%; to `Cc1ccc(CNC(=O)c2c[nH]n3c(=O)c(Cc4ccc(Cl)cc4)c(C)nc23)cc1`, -14% (active).
To `O=S(=O)(Cc1ccccc1)N1CCC(c2nc(-c3cccs3)no2)CC1` belongs 110%.
To `CC(C)(C)c1ccc(-c2noc(CCC(=O)Nc3cccc(Cl)c3)n2)cc1` belongs 87%; to `CCc1ccc(NC(=O)Cn2c(=O)ccc3cc(S(=O)(=O)N4CCCC4)ccc32)cc1`, 148%; to `CCc1ccc(-c2cn3c(n2)SCC3)cc1`, 111%.
Regarding `CCOC(=O)c1cc(-c2ccccc2)n(-c2cccc(C(=O)Nc3ccc(OCC)cc3)c2)c1C`, the survival was 10% (active).
With `Cc1ccc2nc(-c3ccc(O)cc3)c(Nc3ccc(Cl)cc3)n2c1`, the survival was 69%.
To `CC(C)(C)C1CCc2c(sc(NC(=O)c3ccccc3F)c2C(=O)NCc2ccco2)C1` (centres undefined) belongs 70%; to `CC1=C(C(=O)Nc2ccccc2)C(c2ccc(O)cc2)n2nc(SCc3ccccc3)nc2N1` (centres undefined), 115%; to `Cc1ccc(Nc2c(-c3ccsc3)nc3cccc(C)n23)cc1`, 19%.
Take `COc1ccc(-c2cc(C(F)(F)F)nc(SCC(=O)N(C)Cc3ccccc3)n2)cc1`: the survival was -1% (active).
To `Cc1ccc(N(C)C(=O)c2noc3c2CCCCC3)cc1C` belongs 73%; to `CCOC(=O)CCc1c(C)nc2c(-c3ccccc3)c(C)[nH]n2c1=O`, 74%; to `CCc1ccc2ncc(C(=O)c3ccc(C)c(C)c3)c(N3CCC(C(N)=O)CC3)c2c1`, 102%.
Consider `COc1cccc(CNC(=O)CCCN2C(=O)CSc3c2c(C)nn3-c2ccccc2)c1`, for which the survival is 89%.
For `Cc1cc(C)nc(NS(=O)(=O)c2ccc(NC(=O)c3ccccc3O)cc2)n1` the value was 127%.
To `CN(Cc1ccccc1)C(=O)CSc1c2c(nc3ccc(Cl)cc13)CCCC2` belongs 0% (active); to `CCCCCOc1ccccc1CN1C(=O)C(=O)c2cc(C)ccc21`, 105%; to `CCN(C(=O)C1CCC(CNS(=O)(=O)c2cccc3nsnc23)CC1)c1cccc(C)c1` (centres undefined), 86%.
For `CCOc1ccccc1NC(=O)CSc1nc2ccccc2nc1N1CCOCC1` the value was -11% (active); for `O=C(Nc1ccc(Cl)cc1C(F)(F)F)c1cc(S(=O)(=O)NCc2ccccc2)ccc1F`, 134%; for `CCCOc1ccc(NC(=O)CC2C(=O)N(c3ccccc3)C(=O)N2Cc2ccc(F)cc2)cc1` (centres undefined), -1% (active).
Consider `CCNC(=O)C1CCN(c2nc3ccccc3nc2C(F)(F)F)CC1`, for which the survival was 148%.
Consider `COc1nnc(-c2ccc(N3CCCCC3)c(NC(=O)c3ccc(Cl)cc3)c2)c2ccccc12`, for which the survival was 96%.
As for `CN(C)CCCNC(=O)C(=O)NCC(c1ccc2c(c1)OCO2)N1CCOCC1` (centres undefined), the survival is 124%.
For `CC1CCc2c(sc3nnn(Cc4ccc(F)cc4)c(=O)c23)C1` (centres undefined) the value was 1% (active); for `COc1ccc(S(=O)(=O)NCCc2csc(-c3ccc(F)cc3)n2)cc1F`, 81%; for `COc1ccc(CNC(=O)C(C)Sc2nc(-c3ccccc3)cc(C(F)(F)F)n2)cc1` (centres undefined), 149%.
With `COc1ccc(N2CCN(CC(=O)c3ccc(OC)c(OC)c3)CC2)cc1`, the survival was 106%.
As for `Fc1ccc(-c2nc(Nc3cccc(C(F)(F)F)c3)nc3c2COc2ccccc2-3)cc1`, the survival is 56%.
For `Cc1cccc(CNC(=O)c2ccc3c(c2)N(C)C(=O)C2CCCCN32)c1` (centres undefined) the value was -3% (active); for `CCOc1cc(C(=O)NCc2nc(-c3cccc(C)c3)no2)cc(OCC)c1OCC`, 89%.
Take `COc1ccc(CC(C)NS(=O)(=O)c2ccc3c(c2)CCN3S(C)(=O)=O)cc1OC` (centres undefined): the survival was 134%.
As for `Cc1ccc(CS(=O)(=O)c2ncc(Cl)c(C(=O)Nc3nc4ccc(F)cc4s3)n2)cc1`, the survival is 20%.
For `Cc1ccc(S(=O)(=O)NCC(c2ccc(N(C)C)cc2)N2CCc3ccccc32)cc1C` (centres undefined) the value was 129%; for `CCCCn1cc2c(c1-c1ccc(Cl)cc1)c(=O)n(C)c(=O)n2C`, 83%; for `O=C(CSc1nnc(-c2ccccc2Cl)o1)N1CCCc2ccccc21`, 35%.
Consider `CCOC(=O)c1ccc(NC(=O)CC2C(=O)N(c3ccccc3)C(=O)N2Cc2ccc(C)cc2)cc1` (centres undefined), for which the survival was 58%.
To `CCOc1ccc(CCNC(=O)c2cnc3c(-c4ccc(F)cc4)c(C)nn3c2C)cc1OCC` belongs 159%; to `COC(=O)c1cnc(N2CCN(c3ccccc3F)CC2)c2ccccc12`, 93%; to `CCOc1ccc(NC(=O)CC2C(=O)N(c3ccccc3)C(=O)N2C2CCCCC2)cc1` (centres undefined), 69%.
For `CNS(=O)(=O)c1cn(CC(=O)N2CCN(c3cc(C)ccc3C)CC2)cc1S(=O)(=O)NC` the value was 83%.
To `COc1cc(Cl)c(C)cc1NC(c1ccccc1)c1nnc(-c2ccccc2Cl)o1` (centres undefined) belongs 75%.
Turning to `CCC(=O)Nc1ccc(-c2nc3ncccc3o2)cc1C`, the survival is 85%.
To `CCN(C(=O)CCc1nc(-c2ccc(C)cc2)no1)c1cccc(C(F)(F)F)c1` belongs 0% (active); to `CCSc1nc2sc3c(c2c(=O)n1-c1ccc(C)c(Cl)c1)CCN(C(C)=O)C3`, 70%; to `Cc1c(-c2ccccc2)c(=O)oc2ccc(OC(=O)N3CCOCC3)cc12`, 78%.
On to `CC(=O)c1cc2c(cc1N/C(=N/S(=O)(=O)c1ccc(C)cc1)c1ccc(F)cc1)OCO2`, for which the survival is 82%.
As for `O=C(Nc1cc(Cl)ccc1Cl)c1cc(S(=O)(=O)NCCc2ccccc2)ccc1F`, the survival was 133%.
Regarding `Cc1cn2c(=O)cc(COC(=O)c3cccc(NC(=O)c4ccc(C(C)(C)C)cc4)c3)nc2s1`, the survival is 101%.
On to `CCCCCn1c(NCc2ccccc2OC)nc2ccccc21`, for which the survival was -5% (active).
For `CCOC(=O)c1c(-c2ccccc2)oc2ccc(NS(=O)(=O)c3ccccc3)cc12` the value was 7% (active).
For `COc1cccc2cc(-c3cn4c(n3)sc3cc(F)ccc34)c(=O)oc12` the value was 75%; for `COCCCNC(=O)C1CCN(c2nnc(-n3cccc3CNc3ccc(C)cc3)s2)CC1`, 72%.
On to `COc1cc(OC)c(C2Nc3c(C)cccc3-c3cc(C)nn32)cc1OC` (centres undefined), for which the survival was 142%.
To `COc1cc(C(=O)Nc2c(C(=O)Nc3ccccc3F)oc3ccccc23)cc(OC)c1OC` belongs 68%.
For `Clc1cccc(-n2ncc3c(N4CCCCCC4)ncnc32)c1` the value was 81%; for `Cc1ccc(NC(=O)CN2C(=O)c3ccccc3Sc3ccc(C(=O)N4CCOCC4)cc32)c(Cl)c1`, -6% (active).
For `CN1CCN(CCCNC(=O)c2cnn(-c3ccc(F)cc3)c2-n2cccc2)CC1` the value was 84%; for `Cc1cc(C)cc(NC(=O)CSc2nncn3c2cc2occc23)c1`, 66%; for `CCCCOc1ccc(Cn2c(=O)oc3ccc(C)cc32)cc1`, 58%.
As to `Cc1cccc(-c2nc(CN3CCCC(C(=O)NCc4ccc(Cl)cc4)C3)c(C)o2)c1` (centres undefined), the survival is 2% (active).
For `COc1cc(OC)c(NC(=O)c2c(C)oc3nc(C)nc(N4CCOCC4)c23)cc1Cl` the value was 81%; for `Cc1ccccc1NS(=O)(=O)c1ccc2c(c1)NC(=O)CCS2`, 57%; for `Cc1ccc2c(CNCCc3ccco3)c(C(=O)O)n(Cc3ccc(F)cc3)c2c1`, 66%.
